ATXN2 expr inh: Primary qHTS for Inhibitors of ATXN expression; Potency, µM (titrated, usually from 57 µM), for the others: at the highest dose activity change, negative = inhibition, actives largely listed as inhibitors; AID 1745845, 2022; 360,000 compounds, 0.72% hits; HEK-293 ATXN2-luciferase reporter, luminescence, 24 h; further: on the % scale 0 is the no-effect control and ±100 the full control effect; nearly all actives have a fitted effect of over 55% in size
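qHTS (up to 57 uM final) was run with 24 h compound exposure of reporter cells at 37 °C. Each well was multiplexed: SteadyGlo luminescence measured ATXN2-luciferase expression after a fluorogenic Gly-Phe-AFC viability readout (25 uM final).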
KB-V1 MDR tox: qHTS assay for MDR1-selective chemotherapeutics: Primary screen using the drug-selected MDR subline cells KB-V1; Potency, µM (top dose mostly 46.1 µM), most hits filed as cytotoxic; KB-V1 MDR cells viability, CellTiter-Glo, 72 h; 400,000 compounds, 3.4% hits; further: on the % scale 0 is the no-effect control and ±100 the full control effect; nearly all actives have a fitted effect of over 60% in size
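Following 72 h at 37 degrees C with compound, KB-V1 cell viability was read by CellTiter-Glo luminescence, medium being phenol-red-free DMEM plus 10% FBS; concentration-response parameters came from normalized, curve-fitted qHTS data.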
HepG2 tox: qHTS for Inhibitors of TGF-b: Cytotox Counterscreen; Potency, µM (top dose mostly 46.1 µM), inactives show at the top dose activity change, negative = cytotoxicity, usual class: cytotoxic; AID 588856, 2011; HepG2 CAGA-GFP viability, ATP luminescence, 18 h; 410,000 compounds, 0.76% hits
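HepG2 CAGA-GFP cells (1000/well, DMEM with 1% FBS) received compound, then TGF-beta at 500 pg/mL final, and were incubated 18 hours at 37 degrees C. Viability was read by CellTiter-Glo luminescence. Media-only wells were set as complete cell-killing and DMSO as no toxicity.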
KB-3-1 cytotox: qHTS assay for MDR1-selective chemotherapeutics: Primary screen using the parental adenocarcinoma cell KB-3-1; Potency, µM (doses to about 46.1 µM), most hits filed as cytotoxic; 400,000 compounds, 1.4% hits; KB-3-1 viability, CellTiter-Glo ATP luminescence, 72 h; further: on the % scale 0 is the no-effect control and ±100 the full control effect; nearly all actives have a fitted effect of over 60% in size
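Here the drug-naive KB-3-1 line serves as comparator for MDR sub-line selectivity; cells received compound titrations, 72 h at 37 °C, then CellTiter-Glo readout.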
TGFb SMAD3 inh: qHTS for Inhibitors of TGF-b; HepG2 CAGA-GFP TGF-b/SMAD3 reporter, GFP fluorescence, 18 h; TGF-beta stimulated, 500 pg/mL final; Potency, µM (titrated, usually from 46.1 µM), inactives show at the top dose activity, negative = inhibition, most hits filed as inhibitors; 410,000 compounds, 1.2% hits; AID 588855, 2011; further: on the % scale 0 is the no-effect control and ±100 the full control effect; nearly all actives have a fitted effect of over 65% in size
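First, reporter cells (HEPG2 CAGA-GFP) rested 2 h at 37 degrees C. Next, compounds were pinned in and TGF-beta added to 500 pg/mL final. After 18 h, GFP was imaged per cell and summed per well.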
S2 tox: Viability Counterscreen for Primary qHTS for Inhibitors of ATXN expression | S2 cells (HEK-293 line with an ATXN2-luciferase reporter) viability, CellTiter-Fluor protease fluorescence, 24 h | Potency, µM (series often up to 56.7 µM), hits mostly cytotoxic | 400,000 compounds, 0.49% hits | AID 651635, 2014; further: nearly all actives have a fitted effect of over 40% in size
* marks the source's active call; other numbers are inactive results; i = inactive; ? = inconclusive; . = no result given. Hits are enriched below; roughly 5.9% of the tested compounds scored in any of these assays. The call rests on the fitted dose curve; in most records, active means well fitted curve in the direction sought with a large enough effect; inconclusive means small, poorly fitted or top-dose-only effect, or another doubt; inactive means no such curve, though single readings can be large; an effect the other way counts as inactive or inconclusive. Potency means the concentration at half of the fitted maximal effect.

SMILES	ATXN2 expr inh	KB-V1 MDR tox	HepG2 tox	KB-3-1 cytotox	TGFb SMAD3 inh	S2 tox
Cc1cc(C)cc(NS(=O)(=O)c2ccc3[nH]cc(C(=O)NC4CCCCC4)c(=O)c3c2)c1	?	i	11µM*	i	?	?
Cc1ccc(C(=O)c2oc3ccccc3c2NC(=O)c2nc(S(C)(=O)=O)ncc2Cl)cc1F	1%	i	-8%	i	-6%	i
CSc1cccc(NS(=O)(=O)c2cn(C)c(C)n2)c1	2%	i	-7%	i	21%	i
O=C1c2ccccc2C(=O)c2c1ncn2-c1ccccc1	0%	21µM*	-76%	?	?	?
CC(=C/c1ccccc1)/C=N/n1cnnc1	.	i	1%	i	-9%	.
C=CCn1c(-c2ccccc2)c[nH]c1=S	56%	?	-12%	?	-6%	i
CCOC(=O)C(=O)Nc1nnc2n1CCS2	.	.	-2%	.	?	.
Cc1cc(CNC(=O)c2cnn(-c3nccc(-c4cc(C)sc4C)n3)c2C2CC2)on1	.	.	.	.	.	i
CCOc1cc(NS(=O)(=O)c2ccc(Cl)cc2)c(OCC)cc1NC(=O)CC(C)C	-4%	11µM*	0%	i	?	i
CN(Cc1ccc(Cl)c(Cl)c1)C(=O)c1cccc(S(=O)(=O)N2CCN(Cc3ccccc3)CC2)c1	-31%	i	-19%	9.2µM*	?	i
COc1ccc(N(Cc2ccccc2)C(=O)CSc2nnc(Cn3nnc4ccccc43)o2)cc1	?	8.2µM*	-10%	?	-11%	i
CCCc1cc(=O)oc2c3c(ccc12)OCN(Cc1ccc(OC)cc1)C3	.	.	-11%	.	-2%	.
CC1CCCC(C)N1C(=O)CSCc1ccc(Cl)cc1 (stereo not given)	9%	18µM*	-25%	?	-3%	i
Cc1ccc(-c2c3c(=O)n(C)c(=O)n(C)c3c3n2-c2ccccc2NC3c2ccc(C)cc2O)cc1 (stereo not given)	?	i	-97%	?	6.3µM*	?
Cc1cc(C)[n+]2[nH]c(N)c(N=Nc3ccccc3)c2n1	2%	i	13µM*	i	-13%	?
O=C(c1cccc(Cl)c1)N(Cc1ccco1)Cc1ccccc1Cl	.	.	-39%	.	.	.
O=C1C=C(c2ccccc2)C[C@H](c2cccs2)[C@H]1n1nnc([N+](=O)[O-])n1	?	16µM*	2%	i	-31%	28µM*
CCn1cc(CN2CCN(CCC(C)C)C(CCO)C2)c2ccccc21 (stereo not given)	.	i	11µM*	i	-16%	i
Fc1ccc(Nc2nc(NCc3ccco3)nc3nccnc23)cc1	.	i	-1%	i	2%	.
Cc1ccccc1-n1ncc2c(SCC(=O)N3c4ccccc4CC3C)ncnc21 (stereo not given)	-11%	9.2µM*	-16%	i	-26%	i
COCc1cc(=O)[nH]c(Nc2nc3ccc(C)cc3o2)n1	?	?	-4%	21µM*	?	?
O=C(COc1ccccc1-c1ccccc1)N/N=C/c1ccncc1	-9%	?	-27%	i	-26%	i
COc1ccc2c(Sc3ccccc3)c(C(=O)NCCN(C)C)[nH]c2c1	-20%	i	-29%	?	-7%	i
O=S(=O)(Nc1cc(F)ccc1F)c1ccc2[nH]c3c(c2c1)CCCC3	?	i	-52%	i	?	?
O=C(CSc1nnc(Cn2nnc3ccccc32)o1)N(Cc1ccc(F)cc1)c1ccccc1	-32%	?	-22%	5.2µM*	11µM*	i
SMILES	ATXN2 expr inh	KB-V1 MDR tox	HepG2 tox	KB-3-1 cytotox	TGFb SMAD3 inh	S2 tox
Oc1ccc(C2=NNC(=NCc3ccc4c(c3)OCO4)SC2)c(O)c1	11%	7.3µM*	2%	2.6µM*	-6%	i
C#CC(C)(CC)OC(=O)c1ccccc1C(=O)O (stereo not given)	7%	.	.	.	.	i
Nc1nnnn1/N=C/C=C/c1ccccc1	36%	i	6%	i	-20%	i
O=C(NCCCN1CCOCC1)/C(=C/c1ccc(-c2cccc([N+](=O)[O-])c2)o1)NC(=O)c1ccccc1	.	i	-33%	i	-2%	?
Cc1ccc2nc(N/N=C\c3ccc([N+](=O)[O-])o3)nc(-c3ccccc3)c2c1	?	18µM*	-5%	26µM*	-5%	11µM*
Cc1c(/C=N/NC(=O)C(NC(=O)c2ccc3c(c2)OCO3)C(C)C)c2ccccc2n1C (stereo not given)	7%	18µM*	-11%	i	?	i
Cc1sc2nc3ccc(N4CCCC4)nn3c(=O)c2c1C	-24%	16µM*	-5%	?	?	?
CN1CCN(c2nc(-c3cccs3)cc(C(F)(F)F)n2)CC1	-19%	16µM*	-33%	i	2%	i
O=C(O)c1ccc(N/N=C/c2ccc(OC(=O)c3cccc(Cl)c3)cc2)cc1	5µM*	i	-68%	i	-13%	i
CCOC(=O)CSc1nnc([C@H](Cc2ccccc2)NC(=O)OC(C)(C)C)o1	7%	i	-4%	i	-1%	i
Cc1cc(C(=O)NCC2CCC3(CCN(Cc4ccc(F)cc4)CC3)O2)n(C)n1 (stereo not given)	.	.	.	.	.	i
Cc1ccccc1-n1c2nc(=O)n(C)c(=O)c-2cc2ccccc21	-11%	i	7%	i	-10%	.
CCC(=O)N1c2ccccc2CC1C(=O)NCCc1ccccc1C (stereo not given)	-6%	i	-46%	i	-18%	i
COC(=O)[C@@]12C[C@@H](CC(=O)NCc3cccc4ccccc34)C(=O)N(CCc3ccc(OC)c(OC)c3)C1=CCC(C)(C)C2	.	23µM*	.	?	.	.
C=CCNCCOCCOc1ccccc1-c1ccccc1	.	i	-85%	i	-25%	i
Cc1ccc(CN=Cc2[nH]c3ccc(Br)c(Cl)c3c2O)cc1	-21%	i	18µM*	i	-7%	i
CCOc1ccc(/C=C2\SC(=S)N(CCCC(=O)NCCCN3CCOCC3)C2=O)cc1	8.9µM*	i	-15%	i	?	?
